Assay [1] can be described thus: NCI Yeast Anticancer Drug Screen. Data for the rad50 strain (AID 155).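 Note: 0% = growth of vehicle-only cultures of the same strain.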 The settings on record: S. cerevisiae rad50 strain growth inhibition, stronger effect = higher value. The gist of the method:
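Vehicle-treated cultures provide the reference for the growth inhibition reported for compound-exposed, repair-deficient yeast.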

Assay [2] in a line: NCI Yeast Anticancer Drug Screen. Data for the mec2-1 strain (AID 157). The settings on record: S. cerevisiae mec2-1 strain, stronger effect = higher value. The gist of the method:
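Using mec2-1 yeast: add compound, measure growth, express inhibition versus vehicle-treated cultures.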

Assay [3] is described as follows: NCI Yeast Anticancer Drug Screen. Data for the sgs1 mgt1 strain (AID 161).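 Note: 0% = growth of cultures given vehicle only.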 The settings on record: S. cerevisiae sgs1 mgt1 strain, stronger effect = higher value. In a few lines:
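Percent growth inhibition was derived by comparing compound-exposed mutant yeast with vehicle-exposed cultures. The strain carries alterations in DNA damage repair.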

Assay [4] in a line: NCI Yeast Anticancer Drug Screen. Data for the cln2 rad14 strain (AID 165).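 Note: 0% = growth equal to vehicle treated cultures.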 The settings on record: S. cerevisiae cln2 rad14 strain, stronger effect = higher value. The gist of the method:
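Yeast strain cln2 rad14, bearing defects in cell cycle control and DNA repair, serves as the test system; values reflect growth inhibition compared with vehicle.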

A short description of assay [5]: NCI Yeast Anticancer Drug Screen. Data for the bub3 strain (AID 167). To be noted: S. cerevisiae bub3 mutant strain, stronger effect = higher value. In a few lines: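 Mutant yeast screening strain plus compound; vehicle-treated cultures serve as the 0% inhibition reference.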
Assay [6] can be described thus: NCI Yeast Anticancer Drug Screen. Data for the mlh1 rad18 strain (AID 175). The settings on record: S. cerevisiae mlh1 rad18 strain growth inhibition, stronger effect = higher value. The gist of the method: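 Steps: expose repair-defective yeast to compound; measure growth; express inhibition against vehicle-treated controls.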
[7] abbreviates: at 5.0 µM (retest, dose inferred, filed as 0.5).
Where [8] appears, read: at 50.0 µM (retest, dose inferred, filed as 5.0).

Values joined by “and” are separate entries in the source; they are usually repeats but may differ in a detail not shown here. Equal entries are not always repeated. About 79,000 compounds went through this panel and 15% of them were active in at least one assay; those are over-represented in the sample as a whole. Some structures have more than one record in an assay (separate samples or runs), and their calls can disagree. Active and inactive are the calls of the source. Cut-off read from the data, not from the text of the source: active = growth inhibition above about 70%; inactive = the rest.

`CCOC(=O)C(C(=O)c1ccccc1)C(=O)c1ccccc1`: the growth inhibition in assay [1] (setting [7]) is 29% (inactive); in assay [1] (setting [8]), 85% (active); in assay [1] (at 50.0 µM) it was -24.3% (inactive) and 90.8% (active); in assay [2] (setting [7]) it was 29% (inactive); in assay [2] (setting [8]) it was 93% (active); in assay [2] (at 50.0 µM), -14.4% (inactive) and 91.2% (active). In addition, the growth inhibition was 37% (inactive) in assay [3] (setting [7]); 82% (active) in assay [3] (setting [8]); -4.65% (inactive) and 92% (active) in assay [3] (at 50.0 µM); 34% (inactive) in assay [4] (setting [7]); 56% (inactive) in assay [4] (setting [8]); -21.1% (inactive) and 90.6% (active) in assay [4] (at 50.0 µM). Further, the growth inhibition is 35% (inactive) in assay [5] (setting [7]); 92% (active) in assay [5] (setting [8]); -0.95% (inactive) and 90.5% (active) in assay [5] (at 50.0 µM); 35% (inactive) in assay [6] (setting [7]); 97% (active) in assay [6] (setting [8]); -22% (inactive) and 90.8% (active) in assay [6] (at 50.0 µM).
With `C=CC(=O)OCCOc1ccc(Cl)cc1Cl`, the growth inhibition is 1% (inactive) in assay [1] (setting [7]); 98% (active) in assay [1] (setting [8]); 57.2% (inactive) in assay [1] (at 50.0 µM); 2% (inactive) in assay [2] (setting [7]); 99% (active) in assay [2] (setting [8]); 30.4% (inactive) in assay [2] (at 50.0 µM). In addition, the growth inhibition was 6% (inactive) in assay [3] (setting [7]); 98% (active) in assay [3] (setting [8]); 73.2% (active) in assay [3] (at 50.0 µM); -1% (inactive) in assay [4] (setting [7]); 94% (active) in assay [4] (setting [8]); -28.1% (inactive) in assay [4] (at 50.0 µM). In addition, the growth inhibition in assay [5] (setting [7]) was 12% (inactive); in assay [5] (setting [8]), 97% (active); in assay [5] (at 50.0 µM) it was 24.2% (inactive); in assay [6] (setting [7]), 24% (inactive); in assay [6] (setting [8]), 98% (active); in assay [6] (at 50.0 µM), 83.9% (active).
As to `Cc1ccc(S(=O)(=O)N/N=C2/C(=O)c3cccc4cccc2c34)cc1`, the growth inhibition in assay [1] (setting [7]) is 6% (inactive); in assay [1] (setting [8]) it was 74% (active); in assay [1] (at 50.0 µM) it was 64.5% (inactive); in assay [2] (setting [7]), -15% (inactive); in assay [2] (setting [8]), 64% (inactive); in assay [2] (at 50.0 µM), 12.8% (inactive). In addition, the growth inhibition in assay [3] (setting [7]) is 10% (inactive); in assay [3] (setting [8]), 76% (active); in assay [3] (at 50.0 µM) it was 55.8% (inactive); in assay [4] (setting [7]), 2% (inactive); in assay [4] (setting [8]) it was 39% (inactive); in assay [4] (at 50.0 µM), 30.5% (inactive). Also, the growth inhibition in assay [5] (setting [7]) was 0% (inactive); in assay [5] (setting [8]), 55% (inactive); in assay [5] (at 50.0 µM), 0.25% (inactive); in assay [6] (setting [7]) it was 33% (inactive); in assay [6] (setting [8]), 92% (active); in assay [6] (at 50.0 µM) it was 24.8% (inactive).
For the molecule `Cc1c(N)nc(C(CC(N)=O)NCC(N)C(N)=O)nc1C(=O)NC(C(=O)NC(C)C(O)C(C)C(=O)NC(C(=O)NCCc1nc(-c2nc(C(=O)NCCCNCCCCN)cs2)cs1)C(C)O)C(OC1OC(CO)C(O)C(O)C1OC1OC(CO)C(O)C(OC(N)=O)C1O)c1cnc[nH]1` (centres undefined), the growth inhibition in assay [1] (setting [7]) was 92% (active); in assay [1] (setting [8]), 98% (active); in assay [1] (at 50.0 µM), 99% (active) and 88.6% (active); in assay [2] (setting [7]), 37% (inactive); in assay [2] (setting [8]) it was 98% (active); in assay [2] (at 50.0 µM), 99.2% (active) and 88.1% (active). The growth inhibition was 77% (active) in assay [3] (setting [7]); 98% (active) in assay [3] (setting [8]); 99% (active) and 88.2% (active) in assay [3] (at 50.0 µM); 65% (inactive) in assay [4] (setting [7]); 98% (active) in assay [4] (setting [8]); 97.7% (active) and 86.5% (active) in assay [4] (at 50.0 µM). In addition, the growth inhibition was 76% (active) in assay [5] (setting [7]); 98% (active) in assay [5] (setting [8]); 99% (active) and 87.9% (active) in assay [5] (at 50.0 µM); 94% (active) in assay [6] (setting [7]); 98% (active) in assay [6] (setting [8]); 98.9% (active) and 90% (active) in assay [6] (at 50.0 µM).
For the molecule `COc1ccc(/C=C2\CCCC(CN(C)C)C2=O)cc1` (centres undefined), the growth inhibition in assay [1] (setting [7]) is -1% (inactive); in assay [1] (setting [8]), 8% (inactive); in assay [1] (at 50.0 µM), 65.4% (inactive); in assay [2] (setting [7]), -20% (inactive); in assay [2] (setting [8]), 13% (inactive); in assay [2] (at 50.0 µM), 78.8% (active). Also, the growth inhibition in assay [3] (setting [7]) was -31% (inactive); in assay [3] (setting [8]) it was -3% (inactive); in assay [3] (at 50.0 µM), 86.2% (active); in assay [4] (setting [7]), -32% (inactive); in assay [4] (setting [8]), 9% (inactive); in assay [4] (at 50.0 µM) it was 57.4% (inactive). Also, the growth inhibition in assay [5] (setting [7]) was -48% (inactive); in assay [5] (setting [8]), 23% (inactive); in assay [5] (at 50.0 µM), 81.8% (active); in assay [6] (setting [7]), -22% (inactive); in assay [6] (setting [8]), 5% (inactive); in assay [6] (at 50.0 µM) it was 84.7% (active).
For `Fc1cccc(NC(=S)SCc2ccc(Cl)c(Cl)c2)c1`, the growth inhibition in assay [1] (setting [7]) is 8% (inactive); in assay [1] (setting [8]), 94% (active); in assay [1] (at 50.0 µM) it was 98.2% (active); in assay [2] (setting [7]) it was 3% (inactive); in assay [2] (setting [8]) it was 93% (active); in assay [2] (at 50.0 µM) it was 99.2% (active). The growth inhibition in assay [3] (setting [7]) was 6% (inactive); in assay [3] (setting [8]), 98% (active); in assay [3] (at 50.0 µM), 99% (active); in assay [4] (setting [7]) it was -7% (inactive); in assay [4] (setting [8]), 85% (active); in assay [4] (at 50.0 µM), 98.8% (active). The growth inhibition in assay [5] (setting [7]) was 0% (inactive); in assay [5] (setting [8]), 95% (active); in assay [5] (at 50.0 µM), 98% (active); in assay [6] (setting [7]), 4% (inactive); in assay [6] (setting [8]), 96% (active); in assay [6] (at 50.0 µM) it was 99% (active).
In the case of `O=C(O)/C(=C(/c1ccccc1)c1ccc(Cl)cc1)c1ccccc1`, the growth inhibition in assay [1] (setting [7]) is 35% (inactive); in assay [1] (setting [8]) it was 98% (active); in assay [1] (at 50.0 µM), 98.2% (active) and 89.3% (active); in assay [2] (setting [7]), 37% (inactive); in assay [2] (setting [8]), 100% (active); in assay [2] (at 50.0 µM), 32.6% (inactive) and -26.5% (inactive). Besides, the growth inhibition in assay [3] (setting [7]) was 46% (inactive); in assay [3] (setting [8]), 100% (active); in assay [3] (at 50.0 µM), 81.8% (active) and 89.8% (active); in assay [4] (setting [7]) it was 55% (inactive); in assay [4] (setting [8]) it was 99% (active); in assay [4] (at 50.0 µM), 94.2% (active) and 91.3% (active). Moreover, the growth inhibition was 43% (inactive) in assay [5] (setting [7]); 99% (active) in assay [5] (setting [8]); 49.7% (inactive) and 90.3% (active) in assay [5] (at 50.0 µM); 69% (inactive) in assay [6] (setting [7]); 98% (active) in assay [6] (setting [8]); 97.4% (active) and 89.5% (active) in assay [6] (at 50.0 µM).
With `CN(CCN1C(=O)c2cccc3cccc(c23)C1=O)CCN1C(=O)c2cccc3cccc(c23)C1=O`, the growth inhibition in assay [1] (setting [7]) is 97% (active); in assay [1] (setting [8]), 96% (active); in assay [1] (at 50.0 µM), 98.5% (active); in assay [2] (setting [7]) it was 20% (inactive); in assay [2] (setting [8]), 97% (active); in assay [2] (at 50.0 µM), 98.2% (active). Also, the growth inhibition in assay [3] (setting [7]) is 69% (inactive); in assay [3] (setting [8]) it was 97% (active); in assay [3] (at 50.0 µM), 97.2% (active); in assay [4] (setting [7]) it was 15% (inactive); in assay [4] (setting [8]), 90% (active); in assay [4] (at 50.0 µM) it was 83.6% (active). In addition, the growth inhibition is -2% (inactive) in assay [5] (setting [7]); 95% (active) in assay [5] (setting [8]); 96% (active) in assay [5] (at 50.0 µM); 47% (inactive) in assay [6] (setting [7]); 97% (active) in assay [6] (setting [8]); 98.1% (active) in assay [6] (at 50.0 µM).

The record behind these values is PubChem BioAssay (NCI).
